Assay outcomes: PubChem BioAssay, National Center for Advancing Translational Sciences (NCATS)
HP1b binding inh = HTS for Inhibitors of HP1-beta Chromodomain Interactions with Methylated Histone Tails; Chromobox protein homolog 1 (Homo sapiens), P83916; AlphaScreen HP1-beta / biotin-H3K9me3 peptide binding; Potency, µM (doses to about 114 µM), inactives show top-dose activity change, negative = inhibition, most hits filed as inhibitors; actives 0.56% (n = 390,000); AID 540317, 2011; also: nearly all actives have a fitted effect of over 70% in size
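HP1-beta protein (50 nM final) preincubated 30 min at room temperature with biotinylated H3(1-18)K9me3 peptide (50 nM) in PBS pH 7.4, 0.01% Tween-20, then compound added for 30 min. AlphaScreen streptavidin donor/nickel chelate acceptor beads (10 ug/mL final), 30 min dark, luminescence read.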
ALOX12 inh = Primary qHTS assay for inhibitors of human arachidonate 12S-lipoxygenase (ALOX12): Round 2; Polyunsaturated fatty acid lipoxygenase ALOX12 (Homo sapiens), P18054; purified 12hLO, xylenol orange hydroperoxide absorbance; Potency, µM (series often up to 108 µM), for the others: at the highest dose activity change, negative = inhibition, actives largely listed as inhibitors; actives 1.1% (n = 580,000); also: % is scaled to controls: 0 for no effect and ±100 for the full control effect
Target sequence (P18054 whole entry, looked up): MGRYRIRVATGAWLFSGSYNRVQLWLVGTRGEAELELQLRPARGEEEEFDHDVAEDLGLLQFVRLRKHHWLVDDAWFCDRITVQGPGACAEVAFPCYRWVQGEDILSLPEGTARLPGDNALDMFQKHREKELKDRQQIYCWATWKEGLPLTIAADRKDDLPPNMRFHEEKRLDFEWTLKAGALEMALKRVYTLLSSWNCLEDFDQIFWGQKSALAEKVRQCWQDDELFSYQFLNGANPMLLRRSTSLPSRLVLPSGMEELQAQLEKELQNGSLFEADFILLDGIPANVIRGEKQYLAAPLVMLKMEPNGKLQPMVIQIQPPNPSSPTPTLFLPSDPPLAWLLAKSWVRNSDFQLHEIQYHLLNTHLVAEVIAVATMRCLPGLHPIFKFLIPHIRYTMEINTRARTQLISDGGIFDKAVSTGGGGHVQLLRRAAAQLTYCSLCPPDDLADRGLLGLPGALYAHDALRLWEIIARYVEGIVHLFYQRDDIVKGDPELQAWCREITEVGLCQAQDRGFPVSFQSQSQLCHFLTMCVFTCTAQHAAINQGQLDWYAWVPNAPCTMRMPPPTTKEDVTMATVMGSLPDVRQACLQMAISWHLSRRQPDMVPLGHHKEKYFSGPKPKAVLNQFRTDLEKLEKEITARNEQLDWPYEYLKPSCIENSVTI
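Hydroperoxide product was detected by ferrous iron/xylenol orange as the 573 to 405 nm absorbance ratio. Arachidonic acid at 40 uM (final) was turned over for 30 min at room temperature by 150 nM human 12hLO, pH 7.0 Hepes buffer, after 15 min compound preincubation.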
BAZ2B inh = qHTS Assay for Inhibitors of BAZ2B; Bromodomain adjacent to zinc finger domain protein 2B (Homo sapiens), Q9UIF8; AlphaScreen BAZ2B-H3K14Ac peptide displacement; Potency, µM (series often up to 114 µM), inactives show at the highest dose activity change, negative = inhibition, actives largely listed as inhibitors; actives 4.4% (n = 360,000); AID 504333, 2011; also: % is scaled to controls: 0 for no effect and ±100 for the full control effect; nearly all actives have a fitted effect of over 60% in size
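Compounds, titrated to a top concentration of 110 uM, were incubated 30 min at room temperature with preformed BAZ2B/acetyl-K14 H3 peptide complex (50 nM each). Proximity signal was measured by AlphaScreen after 20 min with beads.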
JMJD2A Tudor = qHTS Assay for Inhibitors of JMJD2A-Tudor Domain | AID 504339, 2011 | actives 4.4% (n = 390,000) | Potency, µM (titrated, usually from 114 µM), for inactives: at the highest dose activity change, negative = inhibition, most hits filed as inhibitors | AlphaScreen JMJD2A-Tudor / H3K4me3 peptide binding; also: % is scaled to controls: 0 for no effect and ±100 for the full control effect; nearly all actives have a fitted effect of over 50% in size
Sfp inh = qHTS Assay for Inhibitors of Bacillus subtilis Sfp phosphopantetheinyl transferase (PPTase); Biochemical Sfp PPTase activity, qHTS; Potency, µM, without a hit: largest response in the series, negative = inhibition, most hits filed as inhibitors; actives 3.5% (n = 310,000); AID 1490, 2009;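 also: the enzyme is Sfp with the accession as filed and its product quenches rhodamine fluorescence; 0% = enzyme reaction without inhibitor and -100% = no enzyme wells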
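Reaction rates are the 30-min fluorescence difference (ex 525, em 598 nm) in wells containing 15 nM Sfp, 5 uM rhodamine-CoA and 12.5 uM BHQ-2-YbbR at pH 7.6 with 10 mM MgCl2.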
G9a block = qHTS Assay for Inhibitors of Histone Lysine Methyltransferase G9a | Histone-lysine N-methyltransferase EHMT2 (Homo sapiens), Q96KQ7 | G9a H3K9 monomethylation, AlphaScreen, 2 h | Potency, µM (doses to about 102 µM), for the others: at the highest dose activity, negative = inhibition, most hits filed as inhibitors | actives 8.8% (n = 350,000); also: % is scaled to controls: 0 for no effect and ±100 for the full control effect; nearly all actives have a fitted effect of over 75% in size
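G9a (20 nM) preincubated 15 min RT with compounds, then 500 nM biotinylated H3K9 peptide and 20 uM SAM added; 2 h RT reaction. Monomethyl-H3K9 product detected by AlphaScreen with anti-H3K9me1 antibody, streptavidin donor and anti-rabbit IgG acceptor beads.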
Active calls of the source: *; [ ] = another dose, or the depositor's remark. Compounds with a hit are over-represented: about 8.7% of the library has one in this group of screens. Calls follow the shape of the dose curve; as a rule, active = well fitted curve in the direction sought with a large enough effect; inconclusive = small, poorly fitted or top-dose-only effect, or another doubt; inactive = no such curve, though single readings can be large; an effect the other way counts as inactive or inconclusive. Potency is read from the fitted curve at half-maximal effect.

Screening CCOC(=O)c1[nH]c(C)c(C(=O)NCc2cccnc2)c1C returned HP1b binding inh 50.2%, ALOX12 inh 444.7%, BAZ2B inh 12.8%, JMJD2A Tudor -15.7%, Sfp inh -1.4% and G9a block 35.5µM*.
Screening COc1ccc(N2CCN(c3cc(C)c4ccc(C)cc4n3)CC2)cc1 returned HP1b binding inh inconclusive, ALOX12 inh -9.0%, BAZ2B inh -38.5%, JMJD2A Tudor inconclusive, Sfp inh -7.0% and G9a block 8.91µM*.
Screening CCN(Cc1ccccc1)C(=O)CSc1ncn[nH]1 returned HP1b binding inh -3.2%, ALOX12 inh inconclusive, BAZ2B inh -5.1%, JMJD2A Tudor -21.2%, Sfp inh -9.6% and G9a block 44.7µM*.
`Cn1c(/C=N/NC(=O)c2ccccc2)nc2ccccc21` gave HP1b binding inh 18.9%, ALOX12 inh -3.4%[57.4 µM], BAZ2B inh -21.6%, JMJD2A Tudor 89.1µM*, Sfp inh -29.2% and G9a block inconclusive.
`COc1ccc(C(=O)CSc2nnc(-c3ccco3)n2CC2CCCO2)cc1` (stereo not drawn) gave HP1b binding inh 60.7%, ALOX12 inh inconclusive, BAZ2B inh 4.9%, JMJD2A Tudor -7.8%, Sfp inh 44.7µM* and G9a block -12.7%[59 µM].
COc1cccc(CNc2ccc3c(c2)CCC3)c1 was read as HP1b binding inh -14.0%, ALOX12 inh inconclusive, BAZ2B inh inconclusive, JMJD2A Tudor inconclusive, Sfp inh -26.3% and G9a block 14.1µM*.
For CCc1nc2c(c(-c3ccc(Cl)cc3)n1)CN(C(=O)Nc1ccc(Cl)cc1)CC2 the results were ALOX12 inh -19.0%.
`COc1ccc(-n2nc(C(=O)NCC(=O)NC(C)C)c3ccccc3c2=O)cc1Cl` gave HP1b binding inh 43.9%, ALOX12 inh -14.2%, BAZ2B inh -0.4%, JMJD2A Tudor -1.7%, Sfp inh 5.3% and G9a block 10.5%.
`CC(C)(C)c1ccc(C(=O)NNC(=S)NC(=O)c2cccnc2)cc1` gave HP1b binding inh -14.4%, ALOX12 inh inconclusive, BAZ2B inh 3.9%, JMJD2A Tudor -25.9%, Sfp inh 9.0% and G9a block 10µM*.
Screening Cc1ccc(S(=O)(=O)c2nc(-c3ccccc3Cl)oc2NCCCN2CCOCC2)cc1 returned HP1b binding inh -31.7%, ALOX12 inh inconclusive, BAZ2B inh -10.6%, JMJD2A Tudor inconclusive and Sfp inh -16.7%.
For CN(CCCC(=O)Nc1ccccc1F)S(=O)(=O)c1ccc(F)cc1 the results were HP1b binding inh 31.1%, ALOX12 inh 15.3%, BAZ2B inh 4.0%, JMJD2A Tudor 0.0%, Sfp inh 6.4% and G9a block 0.4%.
CC(=O)Nc1ccc(SCC(=O)Nc2sccc2C#N)cc1 was read as HP1b binding inh 15.1%, ALOX12 inh -14.8%, BAZ2B inh -11.7%, JMJD2A Tudor -9.1%, Sfp inh 10.8% and G9a block inconclusive.
Screening CCNC(=S)NNC(=O)C(C)(C)O returned ALOX12 inh -5.3%.
O=C(O)c1ccc(N/N=C/c2c[nH]c3ccccc23)cc1 was read as HP1b binding inh 21.4%, ALOX12 inh 0.0%, BAZ2B inh inconclusive, JMJD2A Tudor -18.5%, Sfp inh -13.0% and G9a block inconclusive.
For Cc1ccc(NC(=O)c2ccccc2)cc1C the results were HP1b binding inh 22.9%, ALOX12 inh -1.8%, BAZ2B inh 8.2%, JMJD2A Tudor -8.5% and G9a block -13.1%[2.33 µM].
For CC(C)(C)C(=O)NC(=S)Nc1ccc(S(=O)(=O)Nc2nccs2)cc1 the results were HP1b binding inh 17.8%, ALOX12 inh 44.7µM*, BAZ2B inh -31.4%, JMJD2A Tudor -26.6%, Sfp inh -8.4% and G9a block 50.1µM*.
Screening O=C(O)c1ccc2c3n(nc2c1)-c1ccc(Cl)cc1CO3 returned HP1b binding inh 27.0%, ALOX12 inh -13.3%, BAZ2B inh inconclusive, JMJD2A Tudor -14.6%, Sfp inh 3.8% and G9a block 50.1µM*.
For CCn1nc(C(=O)OCC(=O)Nc2ccc3c(c2)OC(F)(F)O3)c2ccccc2c1=O the results were ALOX12 inh -1.2%.
`O=C(CSc1nnc(C2COc3ccccc3O2)o1)Nc1nccs1` (stereo not drawn) gave HP1b binding inh 48.2%, BAZ2B inh 39.8µM*, JMJD2A Tudor 79.4µM*, Sfp inh -3.2% and G9a block 0.2%.
For CCN(CC)CCn1c(-c2ccccc2)csc1=Nc1ccccc1 the results were HP1b binding inh inconclusive, ALOX12 inh inconclusive, BAZ2B inh 50.1µM*, JMJD2A Tudor 17.8µM* and G9a block 2.24µM*.
O=C(Nc1ncnc2c1C(c1ccccc1)c1c(ccc3ccccc13)O2)c1ccccc1 (stereo not drawn) was read as HP1b binding inh 18.3%, ALOX12 inh 26.3% and JMJD2A Tudor -26.1%.
Screening CC1(C)Cc2c(sc(NC(=O)C(=O)N3CCCC3)c2C(N)=O)CO1 returned HP1b binding inh 25.3%, ALOX12 inh -0.2%, BAZ2B inh -34.2%, JMJD2A Tudor -33.6%, Sfp inh -28.8% and G9a block 50.1µM*.
For Cc1ccc2cc(C(=O)N(C)C3CCS(=O)(=O)C3)c(C)nc2c1 (stereo not drawn) the results were ALOX12 inh 32.5%.
`Cc1cc(=O)[nH]c(NN)n1` gave HP1b binding inh 26.9%, ALOX12 inh -38.1%, BAZ2B inh -0.3%, JMJD2A Tudor -4.4%[11.4 µM] and Sfp inh 44.7µM*.
For O=C(CCCCC(=O)NCc1cccs1)NCc1cccs1 the results were HP1b binding inh 34.5%, ALOX12 inh 1.4%, BAZ2B inh -4.1%, JMJD2A Tudor 2.8%, Sfp inh 12.4% and G9a block -2.3%.
